Shown are actives, neighbours in structure and some others; about 3.4% of the full set was active somewhere.
PLCg1 inh – PLC-gamma1 (human) inhibition, primary screen; purified PLC-gamma1, fluorogenic substrate, fluorescence; inhibition, % at 12.2 µM; 0.84% of 370,000 active; in the data active = inhibition above about 9.5%
ADAM17 inh – inhibits human ADAM17; P78536; recombinant ADAM17, EDANS/DABCYL FRET peptide cleavage; inhibition, % at 6.95 µM; 0.83% of 370,000 active;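 active = inhibition above the mean of compounds lying between control limits plus 3 SD, set per campaign, cut at about 8.5% in these data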
ADAM10 inh – inhibitors of human ADAM10; O14672; recombinant ADAM10, EDANS/DABCYL FRET peptide cleavage, 3 h; inhibition, % at 7 µM; 0.62% of 370,000 active;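 active = inhibition above a per-campaign cutoff equal to the mean of compounds falling between control-based bounds plus 3 SD, cut at about 20% in these data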
KLK7 zymogen act – activators of human kallikrein-7 zymogen; P49862; purified proKLK7, EDANS-DABCYL substrate fluorescence; 100% is mature enzyme control, 0% vehicle; activation, % at 7 µM; 0.9% of 370,000 active;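 active = activation above the mean of all tested compounds plus 3 SD, computed per campaign excluding outliers beyond control limits, cut at about 13% in these data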
HGIII-sPLA2 inh – Blocks human group III sPLA2 activity; QFRET BODIPY PC-A2 liposome hydrolysis, fluorescence; inhibition, % at 12.2 µM; 0.56% of 370,000 active;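 active = inhibition above mean plus 3 SD of compounds lying within the high and low control bounds, cut at about 19% in these data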
PLCb3 inh – inhibitors of human phospholipase C beta3. AID 720704. 0.18% of 370,000 active. Q01970. inhibition, % at 12.2 µM. Purified PLC-beta3, fluorogenic substrate, fluorescence; in the data active = inhibition above about 11%
sPLA2 confirm – human GIII-sPLA2 inhibition, confirmation | shares compounds with HGIII-sPLA2 inh | recombinant hGIII-sPLA2, BODIPY PC-A2 QFRET fluorescence | inhibition, % at 12.2 µM | 34% of 2,000 active | AID 743280;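 active = mean inhibition across triplicates above the hit cutoff set in the earlier primary screen, cut at about 19% in these data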
BODIPY interf – counter-screen for HGIII-sPLA2 inhibitors: 535nm fluorescence interference. BODIPY FL product fluorescence interference, QFRET. shares compounds with HGIII-sPLA2 inh. 8.5% of 2,000 active. inhibition, % at 12.2 µM;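 active = average inhibition above the solvent-only control mean plus 3 SD, cut at about 6% in these data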
BODIPY interf DR – counter-screen for HGIII-sPLA2 inhibitors: 535nm fluorescence interference, dose response. BODIPY FL product fluorescence interference, cell-free. 240 tested, under 10 active. IC50, µM. shares compounds with HGIII-sPLA2 inh;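 active = IC50 at or below 10 µM; inactive = IC50 above 10 µM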
Large screens that a line does not name were inactive (follow-up assays come after a bar, where shown).

CN(Cc1ccccc1)S(=O)(=O)c1cccc(C(=O)OCc2ccccc2)c1	none
CCC(NC(=O)CN1CCN(c2cccc(OC)c2)CC1)c1ccccc1 (configuration not stated)	none
O=C1NC(=S)N/C1=C\c1cccc([N+](=O)[O-])c1	HGIII-sPLA2 inh 19.6 | sPLA2 confirm inactive | BODIPY interf inactive
CC(C)n1cc(C(N)=S)c(=O)n(Cc2ccccc2)c1=O	HGIII-sPLA2 inh 21 | sPLA2 confirm inactive | BODIPY interf inactive
Cc1ccc(NC(=S)NNC(=O)CSc2nnc(-c3ccc(Cl)cc3)n2C2CCCCC2)cc1	HGIII-sPLA2 inh 23.4 | sPLA2 confirm 30.2 | BODIPY interf inactive | BODIPY interf DR inactive
Cc1cccc(-c2cccc3c4c([nH]c23)[C@@H]2C[C@H](N(C)C(=O)Nc3ccccc3C)[C@H]([C@H](C)O)CN2CC4)c1	none
CC(C)NC(=O)N[C@H]1C[C@@H]2O[C@@H](CO)CC[C@@H]2O[C@@H]1CCc1ccc(-c2ccc(F)cc2)cc1	none
Cc1ccc(NC(=S)NNC(=O)CSc2nnc(-c3ccc(C)cc3)n2C2CCCCC2)cc1	HGIII-sPLA2 inh 24.1 | sPLA2 confirm inactive | BODIPY interf inactive
CCCCn1c(N)c(N(CCOC)C(=O)c2ccc(F)c(S(=O)(=O)N3CCOCC3)c2)c(=O)[nH]c1=O	HGIII-sPLA2 inh 20 | sPLA2 confirm inactive | BODIPY interf inactive
CCn1c(SCC(=O)Nc2ccc(C(C)C)cc2)nnc1-c1ccc(C(C)(C)C)cc1	none
Oc1cccc(NC(=S)Nc2ccc(SC(F)F)cc2)c1	HGIII-sPLA2 inh 35 | sPLA2 confirm inactive | BODIPY interf inactive
CC(C)CN(CCCNC(=O)CN1N=C(c2ccc(Cl)cc2)CCC1=O)CC(C)C	HGIII-sPLA2 inh 25 | sPLA2 confirm 32 | BODIPY interf inactive
O=C(NNC(=O)C1CCN(S(=O)(=O)c2c(Cl)cccc2Cl)CC1)c1ccccc1O	HGIII-sPLA2 inh 25 | sPLA2 confirm inactive | BODIPY interf inactive
O=c1c2ccccc2cnn1Cc1n[nH]c(=S)n1C1CC2CCC1C2 (configuration not stated)	HGIII-sPLA2 inh 26.1 | sPLA2 confirm 21.3 | BODIPY interf inactive
CCOC(=O)C1=CC(=O)CC(C)(C)O1	none
N/C(=N\OC(=O)CCC1CCCC1)c1cccc([N+](=O)[O-])c1	HGIII-sPLA2 inh 20.8 | sPLA2 confirm inactive | BODIPY interf inactive
Brc1ccc2nc(-c3ccc(CN4CCC(c5nc6ccccc6[nH]5)CC4)cc3)c(-c3ccccc3)nc2c1	none
COC(=O)c1cc(-c2ccc(C(C)(C)C)cc2)c(=O)n2c1CCC2	none
CC1CCN(CCCCOc2ccc(Br)cc2)CC1	HGIII-sPLA2 inh 20.4 | sPLA2 confirm inactive | BODIPY interf inactive
CC1CCCC(NC(=O)COC(=O)/C=C/c2ccc([N+](=O)[O-])cc2)C1C (configuration not stated)	HGIII-sPLA2 inh 19 | sPLA2 confirm inactive | BODIPY interf inactive
COC(=O)C1CN(Cc2ccc(F)cc2)CCS(=O)(=O)N1Cc1ccccc1 (configuration not stated)	none
CC(=O)Nc1sc2c(c1-c1nc3ccccc3s1)CCOC2	none (no result: KLK7 zymogen act)
Cn1c(SCC(=O)NCCN2CCCCC2)nc2cccnc21	none
COC(=O)CCC1NC(=O)C(Cc2c[nH]c3ccccc23)NC(=O)C2CC(=O)OC(C)C(NC(=O)C(C)NC(=O)C3CCCN3C(=O)C3CCCN3C(=O)C(C)NC(C)=O)C(=O)NC(CC(C)C)C(=O)NC(CCCCNC(=O)CCC(C(=O)NC(Cc3ccc(O)cc3)C(=O)O)NC1=O)C(=O)NC(Cc1c[nH]c3ccccc13)C(=O)N1CCCC1C(=O)NC(CO)C(=O)N2 (configuration not stated)	none
COc1c(O)c(O)c2oc(-c3ccccc3)cc(=O)c2c1OC	HGIII-sPLA2 inh 31.9 | sPLA2 confirm inactive | BODIPY interf inactive
O=C(O)CCC(NC(=O)c1ccc(Cl)cc1)C(=O)O (configuration not stated)	none
CC(C)C(=O)N1CC[C@H]2[C@H](CCCN2Cc2ccc(F)cc2)C1	HGIII-sPLA2 inh 22 | sPLA2 confirm inactive | BODIPY interf inactive
COc1ccc2cc(C3(C)NC(=O)N(CC(=O)Nc4c(C)n(C)n(-c5ccccc5)c4=O)C3=O)ccc2c1 (configuration not stated)	HGIII-sPLA2 inh 21 | sPLA2 confirm inactive | BODIPY interf inactive
Cc1cccc(NC(=O)NNC(=O)c2ccc3ccccc3c2O)c1	HGIII-sPLA2 inh 28.5 | sPLA2 confirm 29.8 | BODIPY interf inactive | BODIPY interf DR inactive
CCOc1ccc(-n2c(COc3ccccc3)nnc2SCC(=O)Nc2ccc(OCc3ccccc3)cc2)cc1	none

Screening data: PubChem BioAssay, The Scripps Research Institute Molecular Screening Center
